Experiment [1] can be described thus: qHTS assay to test for compound auto fluorescence at 535 nm (green) in HEK293 cells (AID 720680).
The nature of experiment [2]: qHTS assay to test for compound auto fluorescence at 460 nm (blue) in HEK293 cell free culture (AID 720681). Note: potency is the fitted concentration of half-maximal effect. The method, boiled down: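 Blue fluorescence (Ex 405/Em 460 nm, triamterene-equivalent) was read immediately after pin transfer of compound or DMSO into medium (DMEM, 10% FBS) without cells.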
On the technique in general: In qHTS, concentration-response curves come from the screen itself.

A short description of experiment [3]: qHTS assay to test for compound auto fluorescence at 535 nm (green) in HEK293 cell free culture (AID 720682). An outline of the steps:
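Green-label autofluorescence (485 nm excitation, 535 nm emission) measured on compound added to cell-free culture medium (DMEM, 10% FBS). Output is expressed relative to fluorescein.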

Experiment [4] is described as follows: qHTS assay to test for compound auto fluorescence at 590 nm (red) in HEK293 cell free culture (AID 720683). An outline of the steps: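 Red-channel autofluorescence of compounds in culture medium (DMEM, 10% FBS), no cells, measured at 540/590 nm. Rose Bengal sodium is the reference fluorophore for equivalence.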
The nature of experiment [5]: qHTS assay to test for compound auto fluorescence at 590 nm (red) in HepG2 cell free culture (AID 720684). An outline of the steps:
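Cell-free; medium MEM + 10% FBS; compound or DMSO added by pintool; read Ex 540/Em 590 nm; Rose Bengal sodium as red reference fluorophore.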

Experiment [6] can be described thus: qHTS assay to test for compound auto fluorescence at 460 nm (blue) in HepG2 cell free culture (AID 720685). Note: potency is the fitted concentration of half-maximal effect. An outline of the steps: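 Cell-free plates of MEM plus 10% FBS received 23 nL compound or DMSO vehicle; blue-channel (405/460 nm) intensity scored against triamterene as reference fluorophore.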
Experiment [7] is described as follows: qHTS assay to test for compound auto fluorescence at 460 nm (blue) in HepG2 cells (AID 720687). Note: potency is the fitted concentration of half-maximal effect. An outline of the steps: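 Blue-channel autofluorescence (Ex/Em 405/460 nm, triamterene-equivalent) was measured after 1 hr compound exposure at 37 C, 5% CO2. Cells were HepG2, plated overnight at 37 C in MEM plus 10% FBS.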
Experiment [8] has as its target Glucocorticoid receptor (Homo sapiens) (UniProt P04150). Briefly: qHTS assay to identify small molecule agonists of the glucocorticoid receptor (GR) signaling pathway (AID 720691; active = well fitted activation curve with a large enough effect in the signal ratio in the repeat runs, not every such curve was filed as active; the % refers to the signal ratio). The method, boiled down:
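Steps: seed GR-bla HeLa cells, incubate 4 h at 37 C/5% CO2; pin-transfer DMSO-dissolved compounds; incubate 18 h at 37 C; add LiveBLAzer B/G FRET substrate; after 2 h at room temperature, measure fluorescence.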

The target is the same in experiment [9]. Briefly: qHTS assay to identify small molecule antagonists of the glucocorticoid receptor (GR) signaling pathway (AID 720692; active = well fitted inhibition curve with a large enough effect in the signal ratio in the repeat runs, not every such curve was filed as active; the % refers to the signal ratio). The method, boiled down: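 Antagonism was scored as loss of dexamethasone-driven (5 nM final) reporter signal in HeLa cells bearing a glucocorticoid response element–beta-lactamase construct, after 18 h compound exposure at 37 C and 2 h FRET substrate loading.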

Experiment [10] in a line: qHTS assay to identify small molecule antagonists of the glucocorticoid receptor (GR) signaling pathway - cell viability counter screen (AID 720693). Note: nearly all actives have a fitted effect of over 55% in size.
A short description of experiment [11]: qHTS assay for identifying genotoxic compounds that show differential cytotoxicity against isogenic chicken DT40 cell lines with known DNA damage response pathways - Rev3 mutant cell line (AID 743014). Note: nearly all actives have a fitted effect of over 55% in size. Note: potency is the fitted concentration of half-maximal effect.
Experiment [12] can be described thus: qHTS assay for identifying genotoxic compounds that show differential cytotoxicity against isogenic chicken DT40 cell lines with known DNA damage response pathways - Rad54/Ku70 mutant cell line (AID 743015). Note: nearly all actives have a fitted effect of over 60% in size. Note: potency is the fitted concentration of half-maximal effect.
Experiment [13] is described as follows: qHTS assay to identify small molecule antagonists of the androgen receptor (AR) signaling pathway - cell viability counter screen (AID 743033; note: nearly all actives have a fitted effect of over 45% in size; note: potency is the fitted concentration of half-maximal effect).
Experiment [14] can be described thus: qHTS assay to identify small molecule antagonists of the androgen receptor (AR) signaling pathway using the MDA cell line - cell viability counter screen (AID 743041; note: nearly all actives have a fitted effect of over 45% in size). The method, boiled down:
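Viability read by CellTiter-Fluor fluorescence in the same wells as the antagonist screen, added after 15.5 h of a 16 h, 37C exposure. Human breast carcinoma MDA-kb2 AR-luc cells, compounds co-dosed with agonist R1881.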

A short description of experiment [15]: qHTS assay to test for compound auto fluorescence at 535 nm (green) in HepG2 cell free culture (AID 720686).
In experiment [16] the target is Androgen receptor (Homo sapiens) (UniProt P10275). Briefly: qHTS assay to identify small molecule agonists of the androgen receptor (AR) signaling pathway (AID 743036; active = well fitted activation curve with a large enough effect in the signal ratio in the repeat runs, with a control signal flat, not every such curve was filed as active; the % refers to the signal ratio; note: potency is the fitted concentration of half-maximal effect). An outline of the steps: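 AR-UAS-bla HEK293 cells, plated 4 h before dosing, were treated with compound for 16 h at 37C. beta-Lactamase reporter read after 2 h with LiveBLAzer B/G FRET substrate at room temperature.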
Chain of Androgen receptor (Homo sapiens) (P10275 whole entry, looked up): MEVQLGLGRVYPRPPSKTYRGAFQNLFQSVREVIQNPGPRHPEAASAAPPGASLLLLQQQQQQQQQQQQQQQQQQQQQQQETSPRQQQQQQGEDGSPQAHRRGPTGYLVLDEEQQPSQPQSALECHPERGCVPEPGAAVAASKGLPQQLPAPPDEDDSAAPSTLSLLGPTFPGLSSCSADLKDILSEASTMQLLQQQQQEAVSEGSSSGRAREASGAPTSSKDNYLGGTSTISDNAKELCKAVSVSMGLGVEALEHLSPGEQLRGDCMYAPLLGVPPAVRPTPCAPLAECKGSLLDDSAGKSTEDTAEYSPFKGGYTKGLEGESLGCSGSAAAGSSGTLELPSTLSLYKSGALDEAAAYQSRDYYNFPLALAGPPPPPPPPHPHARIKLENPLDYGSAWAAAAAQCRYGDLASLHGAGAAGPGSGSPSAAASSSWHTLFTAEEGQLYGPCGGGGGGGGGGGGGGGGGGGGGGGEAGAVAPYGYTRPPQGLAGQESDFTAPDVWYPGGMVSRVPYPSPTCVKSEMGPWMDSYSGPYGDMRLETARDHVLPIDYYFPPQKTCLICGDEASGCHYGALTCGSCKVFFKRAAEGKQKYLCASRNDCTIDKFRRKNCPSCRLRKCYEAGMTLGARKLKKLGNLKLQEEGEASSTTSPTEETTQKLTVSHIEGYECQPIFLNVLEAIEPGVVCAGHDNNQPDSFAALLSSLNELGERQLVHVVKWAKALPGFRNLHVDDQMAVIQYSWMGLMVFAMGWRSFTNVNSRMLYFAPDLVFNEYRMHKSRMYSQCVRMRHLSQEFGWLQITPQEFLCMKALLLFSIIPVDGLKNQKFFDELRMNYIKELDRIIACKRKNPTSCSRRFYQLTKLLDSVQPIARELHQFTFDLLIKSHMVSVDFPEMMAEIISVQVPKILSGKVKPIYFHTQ

For experiment [17] the target is unchanged. Briefly: qHTS assay to identify small molecule agonists of the androgen receptor (AR) signaling pathway using the MDA cell line (AID 743040; note: nearly all actives have a fitted effect of over 20% in size). To be noted: MDA-kb2 AR-luc cells, MMTV luciferase, 16 h; at 70.3 µM (top of the series); stronger effect = higher value. The method, boiled down:
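Luciferase agonist assay: 16 h compound exposure at 37C without CO2 in MDA-kb2 AR-luc cells, whose MMTV promoter responds to both AR and GR. Luminescence measured after 30 min room-temperature incubation with ONE-Glo.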

Experiment [18] has the same target. In words: qHTS assay to identify small molecule antagonists of the androgen receptor (AR) signaling pathway using the MDA cell line (AID 743042; note: nearly all actives have a fitted effect of over 55% in size). The method, boiled down: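 Antagonist mode: compounds plus R1881 agonist added to MDA-kb2 AR-luc cells, incubated 16 h at 37C. Luciferase reporter luminescence quantified, with multiplexed CellTiter-Fluor readout for cell viability.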

The nature of experiment [19]: qHTS assay for identifying genotoxic compounds that show differential cytotoxicity against isogenic chicken DT40 cell lines with known DNA damage response pathways - wild type cell line (AID 743012). Note: nearly all actives have a fitted effect of over 60% in size. An outline of the steps:
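Cytotoxicity in repair-proficient parental chicken DT40 cells serves as the comparator for Rad54/Ku70- and Rev3-deficient lines. Cells were exposed to compounds for 40 h at 37 C/5% CO2, and ATP-based luminescence (CellTiter-Glo) measured viability.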

Experiment [20] has as its target Androgen receptor (Homo sapiens) (UniProt P10275). In words: qHTS assay to identify small molecule antagonists of the androgen receptor (AR) signaling pathway (AID 743035; active = well fitted inhibition curve with a large enough effect in the signal ratio in the repeat runs, not every such curve was filed as active; the % refers to the signal ratio). The method, boiled down:
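Steps: seed AR-UAS-bla GripTite HEK293 cells, incubate 4 h at 37C; pin in test compound, then add agonist R1881; incubate 16 h at 37C; add LiveBLAzer B/G FRET substrate, 2 h at room temperature; read fluorescence.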

Values joined by “and” are separate entries in the source; they are usually repeats but may differ in a detail not shown here. Identical values can stand only once. Results filed as inconclusive are left out. More than one record can exist for a structure, and the calls need not agree. Active and inactive are the calls of the source. Unless noted, calls come from the whole dose curve; as a rule, active = well fitted curve in the direction sought with a large enough effect in the repeat runs; inconclusive = weak or mixed curves; inactive = no such curve, though single readings can be large; an effect the other way counts as inactive or inconclusive.
% is set by controls: 0 for no effect and ±100 for the full control effect; tags give direction and shape of the fitted curve or compound fluorescence and quenching.

Chain of Glucocorticoid receptor (Homo sapiens) (P04150 whole entry, looked up): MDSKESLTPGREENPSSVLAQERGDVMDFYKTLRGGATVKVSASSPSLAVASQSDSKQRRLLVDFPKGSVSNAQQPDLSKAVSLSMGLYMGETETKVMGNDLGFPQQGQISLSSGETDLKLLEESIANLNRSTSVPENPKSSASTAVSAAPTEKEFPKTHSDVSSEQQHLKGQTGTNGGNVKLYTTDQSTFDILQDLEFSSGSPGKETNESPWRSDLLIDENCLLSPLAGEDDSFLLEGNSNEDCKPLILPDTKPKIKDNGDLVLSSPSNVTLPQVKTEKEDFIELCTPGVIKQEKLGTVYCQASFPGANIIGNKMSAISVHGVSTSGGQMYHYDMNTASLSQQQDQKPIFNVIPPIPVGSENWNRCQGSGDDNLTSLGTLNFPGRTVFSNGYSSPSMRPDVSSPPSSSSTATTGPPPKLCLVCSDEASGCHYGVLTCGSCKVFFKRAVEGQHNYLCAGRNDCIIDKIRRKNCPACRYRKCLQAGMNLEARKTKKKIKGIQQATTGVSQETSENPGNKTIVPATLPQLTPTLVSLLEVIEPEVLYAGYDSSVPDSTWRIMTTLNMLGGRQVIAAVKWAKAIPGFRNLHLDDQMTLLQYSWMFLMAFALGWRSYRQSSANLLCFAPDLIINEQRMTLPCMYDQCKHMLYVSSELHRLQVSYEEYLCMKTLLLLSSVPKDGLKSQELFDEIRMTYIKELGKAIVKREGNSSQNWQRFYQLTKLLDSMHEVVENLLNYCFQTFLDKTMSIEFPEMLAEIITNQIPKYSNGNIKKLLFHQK

As to `Cc1ccccc1C=O`, the result in experiment [1], in [3], in [4], in experiment [5] and in experiment [8] was inactive. The Potency result in experiment [2], in experiment [6], in experiment [7], in [9], in experiment [10] and in experiment [11] was “inactive” throughout. The Potency result in experiment [12], in experiment [13] and in experiment [14] was “inactive” throughout.
Consider `C=C1C[C@]23C[C@@]1(O)CC[C@H]2[C@@]12C=C[C@H](O)[C@@](C)(C(=O)O1)[C@H]2[C@@H]3C(=O)O`, for which the compound was classed as inactive in experiment [1], in [3], in experiment [4], in experiment [5] and in experiment [8]. Also, the Potency result in experiment [2], in [6], in [7], in experiment [9], in experiment [10] and in [11] was “inactive” each time. For the same compound, the Potency entry in experiment [12] and in experiment [13] was “inactive” each time.
Regarding `CCc1cccc(O)c1`, the call in experiment [1], in [3], in [4], in experiment [5] and in [15] was inactive. For the same compound, the Potency entry in [2], in experiment [6], in [7], in experiment [10], in experiment [11] and in experiment [12] was “inactive” throughout. Further, in experiment [13], the Potency result is “inactive”.
For `Nc1nc(N)c2nc(-c3ccccc3)c(N)nc2n1`, the result in [1], in experiment [3], in [4], in experiment [5] and in experiment [15] was inactive. For the same compound, the Potency is 12.6 µM (active) and 39.8 µM (active) in experiment [2]; 12.6 µM [fluorescent] (active) and 39.8 µM [fluorescent] (active) in experiment [6]; 12.6 µM [fluorescent] (active) and 39.8 µM [fluorescent] (active) in experiment [7]; 9.44 µM (active) and 3.9 µM (active) and 6.11 µM (active) in [11]; 26.6 µM (active) and 6.94 µM (active) and 21.7 µM (active) in [12]; 49.5 µM (active) in experiment [13]. Further, the Potency in experiment [16] was 21.3 µM (active) and 49.5 µM (active) and 49 µM (active). Besides, the Potency entry in experiment [10] and in experiment [18] was “inactive” in each case. For the same compound, the activity change in [17] was 18% (inactive).
For `CCCCCC(C)=O`, the compound was classed as inactive in experiment [1], in [3], in experiment [4], in experiment [5] and in experiment [8]. The Potency entry in experiment [2], in [6], in experiment [7], in [9], in experiment [10] and in [19] was “inactive” in each case. The Potency result in [11], in experiment [12] and in experiment [14] was “inactive” throughout.
With `OC[C@H]1O[C@@H](Oc2ccc(O)cc2)[C@H](O)[C@@H](O)[C@@H]1O`, the call in [1], in experiment [3], in [4], in experiment [5] and in experiment [15] was inactive. The Potency entry in experiment [2], in experiment [6], in experiment [7], in experiment [10], in [12] and in experiment [13] was “inactive” each time. The Potency entry in experiment [11] was “inactive and 30.6 µM (active)”.
For the compound `CCCOCC(C)O` (stereo not drawn), the outcome in experiment [1], in experiment [3], in experiment [4] and in experiment [5] was inactive. Further, the Potency result in experiment [2], in experiment [6], in [7], in experiment [10], in experiment [19] and in experiment [11] was “inactive” each time. The Potency result in experiment [12], in experiment [13], in experiment [20], in experiment [16] and in experiment [18] was “inactive” throughout. Besides, the activity change in [17] is -0.141% (active) and -0.54% (inactive).
For the compound `CC/C(C)=N/O`, the compound was classed as inactive in experiment [1], in [3], in [4], in experiment [5] and in experiment [8]. For the same compound, the Potency result in [2], in experiment [6], in experiment [7], in experiment [9], in experiment [10] and in experiment [19] was “inactive” in each case. Further, the Potency result in experiment [11], in experiment [12] and in experiment [14] was “inactive” throughout.
Take `NCCNCCNCCN`: the compound was called inactive in [1], in experiment [3], in experiment [4], in experiment [5] and in experiment [8]. The Potency entry in experiment [2], in [6], in experiment [7], in [9], in experiment [10] and in experiment [19] was “inactive” in each case. Also, the Potency entry in experiment [11] and in experiment [12] was “inactive” in each case.

The values are drawn from PubChem BioAssay (Tox21).
